Measured values reported in PubChem BioAssay AID652104 (National Center for Advancing Translational Sciences (NCATS), 2013).
Screen size: about 410,000 compounds; about 7,200 (1.8%) were called active. Entries that show only a call come without a potency. About 7% were inconclusive and are not listed. The sample as a whole holds a higher share of actives than the screen did. Values without a mark were called inactive. Calls come from the whole dose curve; as a rule, active = well fitted activation curve with a large enough effect; inconclusive = small, poorly fitted or top-dose-only effect, or another doubt; inactive = no such curve, though single readings can be large or run the other way.

Assay: qHTS of TDP-43 Inhibitors; note: nearly all actives have a fitted effect of over 50% in size
Conditions: TDP-43 expressing yeast growth rescue, BacTiter-Glo, 24 h; series mostly up to 46.1 µM
How it was run: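 In this qHTS, compounds that restore growth of yeast expressing TDP-43 appear as activators. Cells (OD600=0.02, galactose medium, raffinose-pregrown) are incubated with compound 24 hr at 30 deg C and growth is quantified by BacTiter-Glo.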
Potency is the fitted concentration of half-maximal effect.

SMILES	Potency	growth rescue (activation)
CCOc1ccc(CNC(=O)Cn2cc3c(n2)-c2c(oc(C(=O)N4CCCC4)c2C)CC3)cc1	inactive	–
CN(c1ccccc1)S(=O)(=O)c1cc(C(=O)OCC(=O)N2CCN(C(=O)c3ccco3)CC2)ccc1Cl	inactive	–
Cc1ccc2cccc(NC(=O)C(C)Oc3ccc(C)c(C)c3)c2n1 (stereo unspecified)	inactive	–
COc1ccc(S(=O)(=O)N2CCN(C(=S)NCC3CCCO3)CC2)cc1OC (stereo unspecified)	inactive	–
O=C1C=C(c2cccc(Br)c2)C[C@@H](c2ccc(F)cc2)C1	20 µM (active)	–
O=C(NC1CC(=O)N(c2ccc(F)cc2)C1)c1ccc(S(=O)(=O)N2CCCC2)cc1 (stereo unspecified)	inactive	–
O=C(OCC(=O)N1CCOCC1)c1ccc(N2CCOCC2)c([N+](=O)[O-])c1	–	7.7% [at 9.22 µM]
CCC(c1nnnn1-c1ccc2c(c1)OCCO2)N1CCN(c2ccc(C(F)(F)F)cn2)CC1 (stereo unspecified)	22.4 µM (active)	–
C=CCSc1nnc(Cn2c(=O)sc3ccccc32)n1C	inactive	–
CCC1CCCCN1C(=S)NC(=O)c1ccco1 (stereo unspecified)	inactive	–
O=C(c1ccc(N2CCOCC2)c([N+](=O)[O-])c1)N1CCN(S(=O)(=O)c2cccs2)CC1	inactive	–
COc1ccc(CCNC(=O)C(=O)NCC(c2ccco2)S(=O)(=O)c2cccs2)cc1OC (stereo unspecified)	inactive	–
CCCCn1cc(S(=O)(=O)c2ccc(OCC)cc2)c(=O)c2cc(OC)c(OC)cc21	inactive	–
COc1ccc(CNC(=O)C2CC(c3ccc(C(F)(F)F)cc3)=NO2)cc1 (stereo unspecified)	inactive	–
CCOC1CCCCC1NS(=O)(=O)c1ccc(Cl)cc1 (stereo unspecified)	inactive	–
COCCCNC(=S)N1CCN(c2nc(-c3cccc(OC)c3)cs2)CC1	14.1 µM (active)	–
COc1ccc(C(C(=O)NCc2ccccc2)n2c(=O)c(-c3ccccc3)nc3ccccc32)cc1 (stereo unspecified)	inactive	–
Cc1ccc(C(=O)Nc2cc3c(cc2N2CCCC2)n(C)c(=O)c(=O)n3C)cc1	inactive	–
CC(/C=C/c1ccco1)=N/NC(=O)C1COc2ccccc2O1 (stereo unspecified)	inactive	–
COc1ccc(N2CCN(S(=O)(=O)CCNC(=O)C34CC5CC(CC(C5)C3)C4)CC2)cc1	20 µM (active)	–
COc1ccc(OC)c(C(=O)c2ccc(C(=O)N3CCN(Cc4csc(C)n4)CC3)cc2)c1	inactive	–
Cc1ccc(Cn2c(=O)n(-c3ccc(C)cc3)c(=O)c3c2c2cc(C)ccc2n3C)cc1	inactive	–
CCCOc1ccc(F)cc1-c1cc(C(=O)Nc2ccc(F)c(Cl)c2)[nH]n1	8.91 µM (active)	–
CC1CCN(c2ccc(S(=O)(=O)Nc3cc(C(=O)O)cc(C(=O)O)c3)cc2[N+](=O)[O-])CC1	inactive	–
Cc1cc(-c2ccccc2)n2nc(-c3ccccc3)cc2n1	inactive	–
COc1cccc(Cn2c(CNS(=O)(=O)c3ccc(Cl)s3)nc3cccnc32)c1	inactive	–

SMILES	Potency	growth rescue (activation)
CCOC(=O)c1c(S(=O)(=O)N2CCCC(C(=O)NCc3cccc(C)c3)C2)c(C)n(C)c1C (stereo unspecified)	inactive	–
CC(=O)c1ccc(OC(=O)N2CCOCC2)cc1	inactive	–
O=C(O)c1[nH]c2ccccc2c1C(c1cccc(O)c1)c1c(C(=O)O)[nH]c2ccccc12	inactive	–
CCOc1cccc2cc(-c3cn4c(n3)sc3cc(C)ccc34)c(=O)oc12	inactive	–
Cc1ccccc1-c1nc(SCC(=O)N(C)c2ccccc2)c2c(=O)n(C)c(=O)n(C)c2n1	–	0% [at 9.22 µM]
COc1ccc(CCNC(=O)c2ccc(-n3c(C)cc4c3CCCC4)cc2)cc1OC	inactive	–
CN(C)c1cccc(C(=O)Nc2nc3ccc(S(=O)(=O)NC(C)(C)C)cc3s2)c1	–	6.18% [at 9.22 µM]
CCOc1ccccc1NC(=O)C1CCCN(S(=O)(=O)c2cn(C)cn2)C1 (stereo unspecified)	inactive	–
O=C(N/N=C/c1cccc(OCc2ccccc2)c1)c1ccc(Br)o1	11.2 µM (active)	–
Cc1cc(C)c(S(=O)(=O)N2CCOCC2)cc1C	inactive	–
O=C(COc1ccc(Cl)cc1)NCCSc1ccccc1	17.8 µM (active)	–
COc1ccc(-c2csc(C(O)c3cccc(Cl)c3)n2)cn1 (stereo unspecified)	25.1 µM (active)	–
O=S(=O)(NCCc1ccccc1)c1ccccc1	inactive	–
COc1ccc(C(=O)NCC2CCCCC2)cc1S(=O)(=O)N1CCCC1	inactive	–
COc1ccccc1N1CCN(CCCCOc2ccc(F)cc2)CC1	inactive	–
CCC(C)c1ccc2oc(-c3ccc(NC(=O)c4cc5ccccc5o4)cc3)nc2c1 (stereo unspecified)	inactive	–
CCn1nnnc1SCC(=O)c1ccc(C)cc1C	inactive	–
NS(=O)(=O)c1ccc(CCNC(=O)CCCCCn2c(=O)[nH]c3ccccc3c2=O)cc1	inactive	–
Cc1nn2c(=O)cc(COC(=O)c3cccc(NC(=O)COc4ccccc4Cl)c3)nc2s1	inactive	–
O=C1CN(C(=O)Nc2ccccc2C(F)(F)F)C(c2ccccc2)c2c(sc3c2CCCC3)N1 (stereo unspecified)	inactive	–
COc1cccc2c1CCC(NC(C)=O)C2=O (stereo unspecified)	inactive	–
CCCn1c2ccccc2c2cnn(CC(=O)N(CC)c3cc(C)ccc3C)c(=O)c21	inactive	–
COc1ccccc1CN1CCC(CNC(=O)c2cnn(-c3cccc(Cl)c3)c2C2CCN(C(=O)OC(C)(C)C)CC2)CC1	inactive	–
COc1ccccc1N1CCN(C(=O)c2cc3c(-c4ccc(Cl)cc4)nn(C)c3s2)CC1	35.5 µM (active)	–
COc1ccccc1-c1noc(-c2ccc(NCc3ccccc3)c([N+](=O)[O-])c2)n1	inactive	–
O=C(CCc1nc(CN2CCN(S(=O)(=O)c3ccc(F)cc3)CC2)no1)N1CCCCC1	inactive	–

SMILES	Potency	growth rescue (activation)
Cn1nnnc1SCCCNCc1cccc(OCc2ccc(Cl)cc2)c1	inactive	–
CC1=C(c2ccc(C)cc2)S(=O)(=O)NC1=NCCCN1CCN(c2cc(C)ccc2C)CC1	inactive	–
COc1ccc(CCN2C(=O)N(c3cccc(OC)c3)C(=O)C2CC(=O)Nc2ccccc2)cc1 (stereo unspecified)	inactive	–
COc1ccc(Cn2c(=O)sc3ccccc32)cc1OC	11.2 µM (active)	–
COc1ccccc1CNC(=O)c1cc(-c2cc(Cl)ccc2C)n[nH]1	inactive	–
CCOC(=O)C1C(=O)C=C(c2ccc(OC)cc2)CC1c1ccco1 (stereo unspecified)	11.2 µM (active)	–
O=C(NC1CC(=O)N(c2ccc(Cl)cc2)C1)C1CCCC1 (stereo unspecified)	inactive	–
COC(=O)CSc1ncnc2c1cnn2-c1ccc(C)cc1C	17.8 µM (active)	–
O=C(Nc1ccccc1C(=O)O)c1ccc(N2C(=O)C3CC=CCC3C2=O)cc1 (stereo unspecified)	inactive	–
Cc1cccn2c(=O)c(C(=O)NC(C)c3ccccc3)cnc12 (stereo unspecified)	inactive	–
CCNS(=O)(=O)c1cc(-c2nnc(Nc3cccc(C(F)(F)F)c3)c3ccccc23)ccc1C	inactive	–
CC(C)(C)Cc1c(C2CCCCC2)nc2ccc(Br)cn12	28.2 µM (active)	–
COc1ccccc1-n1c(-c2ccc(C)cc2)cn2c3c(=O)n(C)c(=O)n(C)c3nc12	inactive	–
Clc1ccc(CSc2nncn3c2cc2occc23)cc1	25.1 µM (active)	–
CCOc1ccccc1CNC(=O)c1ccc2c(c1)nc1n2CCC(C)C1 (stereo unspecified)	inactive	–
Cc1c(C(N)=O)sc2ncn(CCOc3ccccc3)c(=O)c12	inactive	–
COc1ccc(C2=NN(C(=O)CSc3nnnn3C)C(c3ccco3)C2)cc1 (stereo unspecified)	inactive	–
CCN(CC)S(=O)(=O)c1ccc2c(c1)N(CC(=O)NCc1ccccc1)C(=O)CS2	inactive	–
COc1cccc(C(=O)NCc2ccc3c(c2)CCN3C(=O)c2ccncc2)c1	inactive	–
COc1ccc(NC(=O)c2ccc3nc(CCc4ccccc4)oc3c2)c(OC)c1	inactive	–
COc1cccc(C(O)c2ncc(-c3ccc4ccccc4c3)[nH]2)c1 (stereo unspecified)	inactive	–
CN(O)C(=S)c1ccccc1	3.55 µM (active)	–
CCOc1ccc(NC(=O)c2cc(S(=O)(=O)N3CCCC3)c[nH]2)cc1	inactive	–
O=C(Nc1c2c(nn1-c1ccc(F)cc1)CS(=O)C2)C12CC3CC(CC(C3)C1)C2 (stereo unspecified)	inactive	–
Cc1cc(OC(=O)c2ccc(OC(C)C)cc2)c([N+](=O)[O-])c(=O)[nH]1	22.4 µM (active)	–
O=C(Nc1ccc2nc(SCCOc3ccccc3)sc2c1)c1ccco1	inactive	–

SMILES	Potency	growth rescue (activation)
Cc1ccccc1NC(=O)c1c(NC(=O)c2ccccc2F)sc2c1CCC(C)C2 (stereo unspecified)	inactive	–
CCSc1nnc2c(n1)OC(c1ccc(OCC(=O)O)cc1)Nc1ccccc1-2 (stereo unspecified)	–	-36.7% [at 9.22 µM]
Cc1ccc(-n2cc3ccc([N+](=O)[O-])cc3n2)cc1	15.8 µM (active)	–
CC(C)c1ccc(NS(=O)(=O)c2cn(C)c(=O)n(C)c2=O)cc1	20 µM (active)	–
Cc1nnc(-c2ccc(Oc3ccc(C)c(C)c3)c([N+](=O)[O-])c2)o1	20 µM (active)	–
Cc1ccc(C(=O)O/N=C(\N)c2ccccn2)cc1Cl	7.08 µM (active)	–
CC(C)Oc1cc(F)ccc1-c1cc(C(=O)Nc2ccc(F)cc2)[nH]n1	inactive	–
CCN(C(=O)Cc1c(C(=O)O)n(CC)c2ccccc12)c1ccccc1C	25.1 µM (active)	–
COc1cccc(CNC(=O)Cn2ncn3c(cc4ccccc43)c2=O)c1	inactive	–
CCc1ccccc1N1CC(c2nc3ccccc3n2CCCCOc2ccccc2)CC1=O (stereo unspecified)	inactive	–
Cc1ccc(CCNC(=O)C2CCN(c3nnc(-n4cccc4CNc4ccc(C)cc4)s3)CC2)cc1	inactive	–
CCc1cc2c(SCC(=O)Nc3ncc(Cl)c(C)c3Cl)ncnc2s1	inactive	–
Cc1ccc(C(=O)N/N=C\c2cc(Br)c(Br)o2)cn1	inactive	–
Oc1c(C(c2ccccc2Cl)N2CCOCC2)sc2nc(-c3ccco3)nn12 (stereo unspecified)	inactive	–
CC(C)c1ccc(OCC(=O)N(Cc2ccc(N(C)C)cc2)C2CCS(=O)(=O)C2)cc1 (stereo unspecified)	inactive	–
COc1cc(Br)c(-c2sc(Nc3ccccc3)n[n+]2-c2ccccc2)cc1OC	inactive	–
O=C(CSc1nccn1C1CCCC1)Nc1cc(C(F)(F)F)ccc1Cl	inactive	–
CN(c1ccccc1)S(=O)(=O)c1cccc(C(=O)NNC(=O)c2ccncc2)c1	inactive	–
COc1ccc(CN2CCOC2=O)cc1OC	inactive	–
COc1ccc(CNC(=O)c2ccc(-c3cccnc3)c3ccoc23)cc1OC	inactive	–
COc1ccc(-c2nn(CC(=O)Nc3ccccc3F)c3c2cnc2ccc(F)cc23)cc1	inactive	–
CCOc1ccc(N(CC)C(=O)c2cc3c(=O)oc4ccccc4c3s2)cc1	inactive	–
Cc1cccc(NC(=O)C2CCN(S(=O)(=O)c3c(C)noc3/C=C/c3ccco3)CC2)c1	inactive	–
